# Measurements from PubChem BioAssay (NCI).
# The panel holds about 79,000 compounds, 15% with a hit somewhere; the sample as a whole holds those more often. Values without a mark were called inactive. Active and inactive are the calls of the source. Cut-off read from the data, not from the text of the source: active = growth inhibition above about 70%; inactive = the rest.
# What was measured:
# [1] = NCI Yeast Anticancer Drug Screen. Data for the rad52 strain (AID 147);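 note: 0% = growth of vehicle-treated control cultures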; conditions: S. cerevisiae rad52 mutant growth inhibition, hits give high values
# Summary of the method: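 Compounds are applied to a genetically defined yeast strain lacking normal DNA damage repair, and inhibition of growth is expressed relative to cultures given vehicle only.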
# [2] = NCI Yeast Anticancer Drug Screen. Data for the wt1 strain (AID 149);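 note: 0% = growth of vehicle-treated wt1 cultures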; conditions: S. cerevisiae wt1 strain (SPY 50644) growth inhibition, hits give high values
# Summary of the method: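 Compounds are added to wt1 yeast cultures. Growth is then measured. Inhibition is expressed relative to vehicle-treated controls.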
# [3] = NCI Yeast Anticancer Drug Screen. Data for the rad50EPP+ strain (AID 151);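 note: 0% = growth of vehicle-treated control cultures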; conditions: S. cerevisiae rad50 mutant strain, hits give high values
# Summary of the method: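 Compounds were applied to the rad50EPP+ yeast strain, which bears a defined DNA repair alteration, and growth inhibition was determined relative to vehicle-treated cultures.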
# [4] = NCI Yeast Anticancer Drug Screen. Data for the mgt1 strain (AID 153); conditions: S. cerevisiae mgt1 mutant growth inhibition, hits give high values
# Summary of the method: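 Strain: mgt1 yeast, one of a set carrying defined DNA damage repair or cell cycle control alterations. Compound-treated growth compared with vehicle.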
# [5] = NCI Yeast Anticancer Drug Screen. Data for the rad50 strain (AID 155);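 note: 0% = growth of vehicle-only cultures of the same strain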; conditions: S. cerevisiae rad50 strain growth inhibition, hits give high values
# Summary of the method: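 Inhibition values express reduced yeast growth in compound-treated cultures relative to vehicle-treated controls.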
# [6] = NCI Yeast Anticancer Drug Screen. Data for the mec2-1 strain (AID 157); conditions: S. cerevisiae mec2-1 strain, hits give high values
# Summary of the method: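 Strain: mec2-1 (DNA repair/cell cycle alteration). Compound exposure, then growth measured; inhibition expressed relative to vehicle.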
# [7] = NCI Yeast Anticancer Drug Screen. Data for the rad14 strain (AID 159);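 note: 0% = growth of vehicle-treated control cultures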; conditions: S. cerevisiae rad14 strain growth inhibition, hits give high values
# Summary of the method: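 A mutant yeast strain defective in DNA damage repair is treated with compound; inhibition of its growth is scored against untreated, vehicle-exposed cultures.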
# [8] = NCI Yeast Anticancer Drug Screen. Data for the sgs1 mgt1 strain (AID 161);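 note: 0% = growth of cultures given vehicle only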; conditions: S. cerevisiae sgs1 mgt1 strain, hits give high values
# Summary of the method: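 Genetically altered yeast, compound exposure, growth inhibition relative to vehicle.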
# [9] = NCI Yeast Anticancer Drug Screen. Data for the CLN2oe strain (AID 163);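 note: 0% = growth of vehicle-only control cultures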; conditions: S. cerevisiae CLN2oe strain, hits give high values
# Summary of the method: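 Growth of a genetically modified yeast strain is measured after compound exposure and compared with cultures given vehicle alone.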
# [10] = NCI Yeast Anticancer Drug Screen. Data for the cln2 rad14 strain (AID 165);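 note: 0% = growth equal to vehicle treated cultures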; conditions: S. cerevisiae cln2 rad14 strain, hits give high values
# Summary of the method: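 Compounds are applied to the cln2 rad14 yeast strain, and growth is then compared with that of vehicle-treated cultures to give inhibition.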
# [11] = NCI Yeast Anticancer Drug Screen. Data for the bub3 strain (AID 167); conditions: S. cerevisiae bub3 mutant strain, hits give high values
# Summary of the method: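 Steps: expose the mutant yeast strain to compound; grow alongside vehicle-treated cultures; measure growth; express inhibition against the vehicle cultures.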
# [12] = NCI Yeast Anticancer Drug Screen. Data for the wt2 strain (AID 169);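 note: 0% = growth of vehicle-treated yeast cultures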; conditions: S. cerevisiae wt2 strain growth inhibition, hits give high values
# Summary of the method: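 This strain belongs to a panel of yeast strains with defined genetic alterations in DNA damage repair or cell cycle control. Compounds are applied, and growth inhibition is measured against vehicle-treated cultures.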
# [13] = NCI Yeast Anticancer Drug Screen. Data for the mlh1 strain (AID 171);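 note: 0% = growth of vehicle-treated control cultures of the same strain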; conditions: S. cerevisiae mlh1 strain growth inhibition, hits give high values
# Summary of the method: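 Growth of the mutant yeast strain after compound exposure, expressed as inhibition relative to vehicle-only controls.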
# [14] = NCI Yeast Anticancer Drug Screen. Data for the sgs1 strain (AID 173);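 note: 0% = growth of vehicle-only control cultures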; conditions: S. cerevisiae sgs1 mutant, hits give high values
# Summary of the method: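 Growth of a yeast strain bearing a defined genetic alteration is measured after compound treatment. Inhibition is expressed relative to vehicle-only controls.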
# [15] = NCI Yeast Anticancer Drug Screen. Data for the mlh1 rad18 strain (AID 175); conditions: S. cerevisiae mlh1 rad18 strain growth inhibition, hits give high values
# Summary of the method: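 Read-out is yeast growth inhibition, calculated against vehicle-only controls. The compound was applied to a strain engineered with DNA damage repair alterations.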
# [16] = NCI Yeast Anticancer Drug Screen. Data for the rad18 strain (AID 177); conditions: S. cerevisiae rad18 mutant growth inhibition, hits give high values
# Summary of the method: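 Growth of the mutant yeast strain after compound exposure, normalised to vehicle-only cultures.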
# [17] = at 5.0 µM (retest, dose inferred, filed as 0.5)
# [18] = at 50.0 µM (retest, dose inferred, filed as 5.0)
smiles,measurement,setting,value
O=C(OCC=C1CCCC1)c1cc([N+](=O)[O-])cc([N+](=O)[O-])c1,growth inhibition,[1]; at 1.2 µM,-1%
same,growth inhibition,[1]; at 3.7 µM,2%
same,growth inhibition,[1]; at 11.0 µM,21%
same,growth inhibition,[1]; at 33.0 µM,85% (active)
same,growth inhibition,[1]; at 100.0 µM,96% (active)
same,growth inhibition,[2]; at 1.2 µM,-6%
same,growth inhibition,[2]; at 3.7 µM,-1%
same,growth inhibition,[2]; at 11.0 µM,10%
same,growth inhibition,[2]; at 33.0 µM,86% (active)
same,growth inhibition,[2]; at 100.0 µM,98% (active)
same,growth inhibition,[3]; at 1.2 µM,3%
same,growth inhibition,[3]; at 3.7 µM,16%
same,growth inhibition,[3]; at 11.0 µM,53%
same,growth inhibition,[3]; at 33.0 µM,87% (active)
same,growth inhibition,[3]; at 100.0 µM,92% (active)
same,growth inhibition,[4]; at 1.2 µM,-1%
same,growth inhibition,[4]; at 3.7 µM,-1%
same,growth inhibition,[4]; at 11.0 µM,16%
same,growth inhibition,[4]; at 33.0 µM,95% (active)
same,growth inhibition,[4]; at 100.0 µM,98% (active)
same,growth inhibition,[5]; at 1.2 µM,0%
same,growth inhibition,[5]; at 3.7 µM,4%
same,growth inhibition,[5]; [17],11%
same,growth inhibition,[5]; at 11.0 µM,18%
same,growth inhibition,[5]; at 33.0 µM,86% (active)
same,growth inhibition,[5]; [18],57%
same,growth inhibition,[5]; at 50.0 µM,4.3%
same,growth inhibition,[5]; at 100.0 µM,96% (active)
same,growth inhibition,[6]; at 1.2 µM,-3%
same,growth inhibition,[6]; at 3.7 µM,-2%
same,growth inhibition,[6]; [17],3%
same,growth inhibition,[6]; at 11.0 µM,13%
same,growth inhibition,[6]; at 33.0 µM,89% (active)
same,growth inhibition,[6]; [18],48%
same,growth inhibition,[6]; at 50.0 µM,-14.6%
same,growth inhibition,[6]; at 100.0 µM,98% (active)
same,growth inhibition,[7]; at 1.2 µM,-2%
same,growth inhibition,[7]; at 3.7 µM,1%
same,growth inhibition,[7]; at 11.0 µM,12%
same,growth inhibition,[7]; at 33.0 µM,71% (active)
same,growth inhibition,[7]; at 100.0 µM,97% (active)
same,growth inhibition,[8]; [17],-2%
same,growth inhibition,[8]; [18],81% (active)
same,growth inhibition,[8]; at 50.0 µM,2.55%
same,growth inhibition,[9]; at 1.2 µM,-6%
same,growth inhibition,[9]; at 3.7 µM,1%
same,growth inhibition,[9]; at 11.0 µM,9%
same,growth inhibition,[9]; at 33.0 µM,60%
same,growth inhibition,[9]; at 100.0 µM,96% (active)
same,growth inhibition,[10]; [17],-24%
same,growth inhibition,[10]; [18],4%
same,growth inhibition,[10]; at 50.0 µM,-6.45%
same,growth inhibition,[11]; at 1.2 µM,-6%
same,growth inhibition,[11]; at 3.7 µM,-6%
same,growth inhibition,[11]; [17],-21%
same,growth inhibition,[11]; at 11.0 µM,-1%
same,growth inhibition,[11]; at 33.0 µM,61%
same,growth inhibition,[11]; [18],70% (active)
same,growth inhibition,[11]; at 50.0 µM,5.55%
same,growth inhibition,[11]; at 100.0 µM,96% (active)
same,growth inhibition,[12]; at 1.2 µM,-3%
same,growth inhibition,[12]; at 3.7 µM,-3%
same,growth inhibition,[12]; at 11.0 µM,16%
same,growth inhibition,[12]; at 33.0 µM,97% (active)
same,growth inhibition,[12]; at 100.0 µM,98% (active)
same,growth inhibition,[13]; at 1.2 µM,-2%
same,growth inhibition,[13]; at 3.7 µM,4%
same,growth inhibition,[13]; at 11.0 µM,22%
same,growth inhibition,[13]; at 33.0 µM,94% (active)
same,growth inhibition,[13]; at 100.0 µM,98% (active)
same,growth inhibition,[14]; at 1.2 µM,-1%
same,growth inhibition,[14]; at 3.7 µM,4%
same,growth inhibition,[14]; at 11.0 µM,26%
same,growth inhibition,[14]; at 33.0 µM,97% (active)
same,growth inhibition,[14]; at 100.0 µM,99% (active)
same,growth inhibition,[15]; [17],7%
same,growth inhibition,[15]; [18],94% (active)
same,growth inhibition,[15]; at 50.0 µM,23.6%
same,growth inhibition,[16]; at 1.2 µM,-2%
same,growth inhibition,[16]; at 3.7 µM,2%
same,growth inhibition,[16]; at 11.0 µM,21%
same,growth inhibition,[16]; at 33.0 µM,95% (active)
same,growth inhibition,[16]; at 100.0 µM,98% (active)
CCCS(=O)(=O)Nc1ccc(Nc2c3ccccc3nc3ccccc23)c(OC)c1,growth inhibition,[1]; at 1.2 µM,20%
same,growth inhibition,[1]; at 3.7 µM,64%
same,growth inhibition,[1]; at 11.0 µM,82% (active)
same,growth inhibition,[1]; at 33.0 µM,87% (active)
same,growth inhibition,[1]; at 100.0 µM,93% (active)
same,growth inhibition,[2]; at 1.2 µM,-70%
same,growth inhibition,[2]; at 3.7 µM,-55%
same,growth inhibition,[2]; at 11.0 µM,-64%
same,growth inhibition,[2]; at 33.0 µM,-35%
same,growth inhibition,[2]; at 100.0 µM,66%
same,growth inhibition,[3]; at 1.2 µM,-32%
same,growth inhibition,[3]; at 3.7 µM,-21%
same,growth inhibition,[3]; at 11.0 µM,-20%
same,growth inhibition,[3]; at 33.0 µM,16%
same,growth inhibition,[3]; at 100.0 µM,69%
same,growth inhibition,[4]; at 1.2 µM,-21%
same,growth inhibition,[4]; at 3.7 µM,-64%
same,growth inhibition,[4]; at 11.0 µM,-52%
same,growth inhibition,[4]; at 33.0 µM,-10%
same,growth inhibition,[4]; at 100.0 µM,73% (active)
same,growth inhibition,[5]; at 1.2 µM,14%
same,growth inhibition,[5]; at 3.7 µM,59%
same,growth inhibition,[5]; [17],79% (active)
same,growth inhibition,[5]; at 11.0 µM,84% (active)
same,growth inhibition,[5]; at 33.0 µM,90% (active)
same,growth inhibition,[5]; [18],98% (active)
same,growth inhibition,[5]; at 50.0 µM,7.1%
same,growth inhibition,[5]; at 100.0 µM,91% (active)
same,growth inhibition,[6]; at 1.2 µM,-59%
same,growth inhibition,[6]; at 3.7 µM,-88%
same,growth inhibition,[6]; [17],2%
same,growth inhibition,[6]; at 11.0 µM,-60%
same,growth inhibition,[6]; at 33.0 µM,33%
same,growth inhibition,[6]; [18],99% (active)
same,growth inhibition,[6]; at 50.0 µM,12.8%
same,growth inhibition,[6]; at 100.0 µM,85% (active)
same,growth inhibition,[7]; at 1.2 µM,-62%
same,growth inhibition,[7]; at 3.7 µM,-61%
same,growth inhibition,[7]; at 11.0 µM,-43%
same,growth inhibition,[7]; at 33.0 µM,-16%
same,growth inhibition,[7]; at 100.0 µM,66%
same,growth inhibition,[8]; [17],36%
same,growth inhibition,[8]; [18],99% (active)
same,growth inhibition,[8]; at 50.0 µM,82.8% (active)
same,growth inhibition,[9]; at 1.2 µM,-9%
same,growth inhibition,[9]; at 3.7 µM,-14%
same,growth inhibition,[9]; at 11.0 µM,-11%
same,growth inhibition,[9]; at 33.0 µM,21%
same,growth inhibition,[9]; at 100.0 µM,67%
same,growth inhibition,[10]; [17],34%
same,growth inhibition,[10]; [18],98% (active)
same,growth inhibition,[10]; at 50.0 µM,52%
same,growth inhibition,[11]; at 1.2 µM,-67%
same,growth inhibition,[11]; at 3.7 µM,-49%
same,growth inhibition,[11]; [17],40%
same,growth inhibition,[11]; at 11.0 µM,-45%
same,growth inhibition,[11]; at 33.0 µM,-16%
same,growth inhibition,[11]; [18],98% (active)
same,growth inhibition,[11]; at 50.0 µM,37.6%
same,growth inhibition,[11]; at 100.0 µM,65%
same,growth inhibition,[13]; at 1.2 µM,-85%
same,growth inhibition,[13]; at 3.7 µM,-74%
same,growth inhibition,[13]; at 11.0 µM,-45%
same,growth inhibition,[13]; at 33.0 µM,9%
same,growth inhibition,[13]; at 100.0 µM,74% (active)
same,growth inhibition,[14]; at 1.2 µM,-45%
same,growth inhibition,[14]; at 3.7 µM,-47%
same,growth inhibition,[14]; at 11.0 µM,-41%
same,growth inhibition,[14]; at 33.0 µM,7%
same,growth inhibition,[14]; at 100.0 µM,77% (active)
same,growth inhibition,[15]; [17],66%
same,growth inhibition,[15]; [18],98% (active)
same,growth inhibition,[15]; at 50.0 µM,29.4%
same,growth inhibition,[16]; at 1.2 µM,-58%
same,growth inhibition,[16]; at 3.7 µM,-63%
same,growth inhibition,[16]; at 11.0 µM,-43%
same,growth inhibition,[16]; at 33.0 µM,-10%
same,growth inhibition,[16]; at 100.0 µM,75% (active)
